Activity calls are given as the source filed them.
Legend:
[1] = test system: Plasmodium falciparum Sir2 (PF13_0152, Sir2A); assay: pfSir2 binders on small-molecule microarrays, primary screen, biochemical, small-molecule microarray, 635 nm fluorescence (AID 1098); settings: small-molecule microarray binding, fluorescence 635 nm; higher = more signal;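 note: score merges spot fluorescence intensity with its signal-to-noise ratio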
[2] = small-molecule microarray binders of probe aDKK1, primary screen, biochemical, biotinylated probe, 635/667 nm fluorescence (AID 1099); settings: higher = more signal;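 note: score merges 667nm spot fluorescence with signal to noise across triplicate slides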
[3] = small-molecule microarray binders of probe aCHRDL2, primary screen, biochemical, biotinylated probe, 635/667 nm fluorescence (AID 1100); settings: higher = more signal
[4] = splicing luciferase reporter signal modulators, primary screen, spliceosome inhibition project, cell-based, HEK293, splice +/- reporter (AID 1101); settings: luminescence, 24 h, higher = more signal, called active from +8 up or from −8 down;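 note: HEK293 cells carrying a splicing-competent luciferase reporter gene; test concentration not given here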
[5] = target: Fibroblast growth factor 10 (Homo sapiens) (UniProt O15520); assay: FGF10 binders on small-molecule microarrays, primary screen, biochemical, small-molecule microarray, 635 nm fluorescence (AID 1102); settings: FGF10 binding, fluorescence 635 nm, higher = more signal
Fibroblast growth factor 10 (Homo sapiens), sequence (O15520 whole entry, looked up): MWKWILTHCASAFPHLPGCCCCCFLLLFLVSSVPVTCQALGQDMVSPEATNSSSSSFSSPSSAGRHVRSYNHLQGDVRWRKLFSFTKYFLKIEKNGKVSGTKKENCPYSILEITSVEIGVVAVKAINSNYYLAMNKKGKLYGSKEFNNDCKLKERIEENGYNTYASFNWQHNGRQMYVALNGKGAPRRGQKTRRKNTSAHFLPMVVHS

[6] = test system: glycogen synthase kinase-3 (GSK3A per assay name; protocol says GSK3B); assay: GSK3 binders on small-molecule microarrays, primary screen, biochemical, small-molecule microarray, 635 nm fluorescence, GSK3A (AID 1103); settings: small-molecule microarray binding, fluorescence 635 nm; higher = more signal; note: the record names both GSK3A and GSK3B
[7] = target: Epidermal growth factor receptor (Homo sapiens) (UniProt P00533); assay: EGFR binders on small-molecule microarrays, primary screen, biochemical, small-molecule microarray, 635 nm fluorescence (AID 1104); settings: EGFR binding, higher = more signal;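 note: score merges 667 nm emission intensity with spot signal to noise over triplicate slides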
Epidermal growth factor receptor (Homo sapiens), sequence (P00533 whole entry, looked up): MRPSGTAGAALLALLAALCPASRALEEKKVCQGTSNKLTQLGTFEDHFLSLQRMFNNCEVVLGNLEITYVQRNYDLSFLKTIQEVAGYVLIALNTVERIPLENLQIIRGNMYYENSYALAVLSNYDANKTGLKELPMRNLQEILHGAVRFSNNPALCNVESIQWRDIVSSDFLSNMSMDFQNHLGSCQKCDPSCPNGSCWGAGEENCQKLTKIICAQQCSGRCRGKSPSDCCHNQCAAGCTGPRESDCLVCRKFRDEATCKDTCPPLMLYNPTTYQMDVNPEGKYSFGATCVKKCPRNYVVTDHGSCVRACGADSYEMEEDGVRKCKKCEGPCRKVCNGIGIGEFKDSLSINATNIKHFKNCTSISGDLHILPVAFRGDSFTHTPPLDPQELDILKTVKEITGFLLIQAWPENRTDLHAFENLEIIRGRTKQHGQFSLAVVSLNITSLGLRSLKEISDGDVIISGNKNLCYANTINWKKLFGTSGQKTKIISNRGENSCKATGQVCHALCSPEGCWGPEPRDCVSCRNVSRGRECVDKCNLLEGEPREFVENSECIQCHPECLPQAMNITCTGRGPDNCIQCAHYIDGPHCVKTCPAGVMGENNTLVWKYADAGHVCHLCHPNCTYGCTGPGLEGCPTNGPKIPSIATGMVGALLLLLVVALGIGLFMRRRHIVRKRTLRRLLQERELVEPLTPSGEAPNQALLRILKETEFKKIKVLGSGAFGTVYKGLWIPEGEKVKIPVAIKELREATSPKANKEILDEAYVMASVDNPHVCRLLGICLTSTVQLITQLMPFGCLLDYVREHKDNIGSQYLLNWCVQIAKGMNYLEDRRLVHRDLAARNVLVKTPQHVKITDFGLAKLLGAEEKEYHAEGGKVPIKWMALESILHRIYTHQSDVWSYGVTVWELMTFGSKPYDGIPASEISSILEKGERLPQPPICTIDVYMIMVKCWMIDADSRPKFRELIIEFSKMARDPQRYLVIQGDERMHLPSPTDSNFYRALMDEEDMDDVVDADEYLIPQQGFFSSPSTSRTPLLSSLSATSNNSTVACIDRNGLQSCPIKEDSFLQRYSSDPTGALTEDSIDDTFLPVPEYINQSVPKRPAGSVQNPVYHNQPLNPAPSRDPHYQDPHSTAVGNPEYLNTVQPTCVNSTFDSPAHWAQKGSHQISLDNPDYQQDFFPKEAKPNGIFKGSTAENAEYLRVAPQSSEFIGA

[8] = target: Follistatin-related protein 3 (Homo sapiens) (UniProt O95633); assay: FSTL3 binders on small-molecule microarrays, primary screen, biochemical, small-molecule microarray, 635 nm fluorescence (AID 1105); settings: FSTL3 binding, higher = more signal;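 note: score merges emission near 667 nm and signal to noise per printed spot across three slides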
Follistatin-related protein 3 (Homo sapiens), sequence (O95633 whole entry, looked up): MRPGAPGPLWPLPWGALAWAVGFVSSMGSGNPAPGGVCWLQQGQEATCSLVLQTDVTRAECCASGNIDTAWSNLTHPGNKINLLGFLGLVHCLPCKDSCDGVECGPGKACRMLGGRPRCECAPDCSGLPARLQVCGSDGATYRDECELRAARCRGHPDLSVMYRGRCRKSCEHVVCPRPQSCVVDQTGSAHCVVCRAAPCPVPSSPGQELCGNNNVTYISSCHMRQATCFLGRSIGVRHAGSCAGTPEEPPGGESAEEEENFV

[9] = target: Dickkopf-related protein 1 (Homo sapiens) (UniProt O94907); assay: DKK1 binders on small-molecule microarrays, primary screen, biochemical, small-molecule microarray, 635 nm fluorescence scan (AID 1106); settings: DKK1 binding, higher = more signal;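 note: score merges emission near 667 nm with signal to noise over three replicate slides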
Dickkopf-related protein 1 (Homo sapiens), sequence (O94907 whole entry, looked up): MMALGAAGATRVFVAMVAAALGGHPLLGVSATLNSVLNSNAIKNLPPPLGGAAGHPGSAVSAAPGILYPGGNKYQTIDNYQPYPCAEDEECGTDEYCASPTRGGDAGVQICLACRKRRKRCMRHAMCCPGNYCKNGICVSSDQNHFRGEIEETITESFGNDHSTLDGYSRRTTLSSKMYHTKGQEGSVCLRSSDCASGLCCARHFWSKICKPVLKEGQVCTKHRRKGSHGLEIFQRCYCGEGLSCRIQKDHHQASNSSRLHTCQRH

[10] = test system: Inhibin beta A chain (activin A); assay: INHBA (activin A) binders on microarrays, primary screen, biochemical, small-molecule microarray, 635 nm fluorescence scan (AID 1107); settings: small-molecule microarray binding, higher = more signal;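 note: mouse activin A protein probed at 4.33 µg/mL on printed slides; score merges bound-protein fluorescence near 667 nm with spot signal-to-noise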
[11] = test system: Human papillomavirus type 1a protein E7 (residues 44-93); assay: HPV1a E7 fragment binders on microarrays, primary screen, biochemical, small-molecule microarray, residues 44-93, 635 nm fluorescence (AID 1108); settings: small-molecule microarray binding, fluorescence 635 nm; higher = more signal;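 note: E7 fragment applied at 1 µg/mL in TBST for 1 h at 4 C; score combines spot fluorescence with its signal to noise ratio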
[12] = modulators of HCV replicon luciferase signal, primary screen, HCV replication inhibitor project, Huh7 cells, luciferase reporter (AID 1109); settings: 48 h, higher = more signal;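 note: huh7 hepatoma cells harbouring a luciferase neomycin HCV replicon reporter; luciferase luminescence as measure of HCV replicon replication; test concentration not given here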
[13] = target: Left-right determination factor 2 (Homo sapiens) (UniProt O00292); assay: LEFTY2 binders on small-molecule microarrays, primary screen, biochemical, small-molecule microarray, 635 nm fluorescence scan (AID 1110); settings: LEFTY2 binding, higher = more signal
Left-right determination factor 2 (Homo sapiens), sequence (O00292 whole entry, looked up): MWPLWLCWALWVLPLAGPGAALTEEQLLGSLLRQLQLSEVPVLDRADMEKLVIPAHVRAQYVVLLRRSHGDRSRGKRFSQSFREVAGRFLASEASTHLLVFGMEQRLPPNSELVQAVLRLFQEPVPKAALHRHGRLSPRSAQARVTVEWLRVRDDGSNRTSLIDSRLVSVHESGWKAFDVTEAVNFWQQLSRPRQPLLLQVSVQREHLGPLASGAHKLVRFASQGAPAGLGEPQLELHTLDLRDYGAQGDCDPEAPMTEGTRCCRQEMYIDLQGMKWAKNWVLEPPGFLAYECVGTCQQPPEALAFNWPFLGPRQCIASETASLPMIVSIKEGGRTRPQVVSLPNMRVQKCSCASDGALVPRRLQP

[14] = target: Calmodulin-1 (Homo sapiens) (UniProt P0DP23); assay: CALM1 binders on microarrays, EGTA buffer, profiling panel, biochemical, small-molecule microarray, Cy5-labelled CALM1 (AID 1111); settings: Cy5-CALM1 binding fluorescence, higher = more signal;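 note: labelled calmodulin applied in Tris saline Tween buffer holding calcium plus EGTA and DTT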
[15] = target: Calmodulin-1 (Homo sapiens) (UniProt P0DP23); assay: calcium-bound CALM1 binders on microarrays, profiling panel, artefact control for SMM control-protein annotation, biochemical, small-molecule microarray, Cy5-labelled CALM1, plus calcium (AID 1112); settings: Cy5-CALM1 binding fluorescence, higher = more signal;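 note: score merges spot fluorescence with signal to noise from triplicate slides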
[16] = small-molecule microarray binders of probe aWnt5a, primary screen, biochemical, biotinylated probe, 635/667 nm fluorescence (AID 1113); settings: higher = more signal;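 note: score merges 667 nm fluorescence intensity with signal-to-noise per printed feature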
[17] = small-molecule microarray binders of probe aShh, primary screen, biochemical, biotinylated probe, 635/667 nm fluorescence (AID 1114); settings: higher = more signal;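 note: probe is biotin-labelled aShh protein from a stem cell growth factor screen; measures binding of labelled protein to compounds printed on the slide; score merges feature fluorescence at 667 nm with signal-to-noise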
[18] = small-molecule microarray binders of probe aNog, primary screen, biochemical, biotinylated probe, 635/667 nm fluorescence (AID 1115); settings: higher = more signal;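 note: probe is biotinylated aNog protein used at 0.15 µg/mL for 1 h at 4 C; z-score combines 667 nm fluorescence of each spot with its signal to noise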
[19] = target: Torsin-1A-interacting protein 1 (Homo sapiens) (UniProt Q5JTV8); assay: LAP1 binders from COS7 cell lysate, primary screen, small-molecule microarray, 635/667 nm fluorescence (AID 1116); settings: COS7-hLAP1 lysate binding, 635 nm fluorescence, higher = more signal
Torsin-1A-interacting protein 1 (Homo sapiens), sequence (Q5JTV8 whole entry, looked up): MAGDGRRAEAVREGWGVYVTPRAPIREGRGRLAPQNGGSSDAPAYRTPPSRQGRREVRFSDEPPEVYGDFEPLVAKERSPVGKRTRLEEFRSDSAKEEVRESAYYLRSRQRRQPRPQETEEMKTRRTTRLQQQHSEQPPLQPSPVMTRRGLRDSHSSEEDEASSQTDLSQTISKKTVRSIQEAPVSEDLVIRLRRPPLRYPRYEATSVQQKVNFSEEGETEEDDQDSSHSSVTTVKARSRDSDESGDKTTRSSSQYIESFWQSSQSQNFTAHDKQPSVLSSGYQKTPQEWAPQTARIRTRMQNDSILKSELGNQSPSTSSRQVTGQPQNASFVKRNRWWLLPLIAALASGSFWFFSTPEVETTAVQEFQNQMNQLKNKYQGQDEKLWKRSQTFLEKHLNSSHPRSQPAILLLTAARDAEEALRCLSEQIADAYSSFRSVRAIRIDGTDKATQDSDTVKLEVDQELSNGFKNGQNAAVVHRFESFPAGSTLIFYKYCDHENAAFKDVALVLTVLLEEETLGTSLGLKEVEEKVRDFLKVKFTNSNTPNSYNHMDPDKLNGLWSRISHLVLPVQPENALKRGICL

[20] = target: Alpha-bungarotoxin (Bungarus multicinctus) (UniProt P60615); assay: alpha-bungarotoxin binders on microarray, profiling panel, artefact control for SMM control protein annotation, biochemical, small-molecule microarray, Alexa647 label, 635/667 nm fluorescence (AID 1117); settings: alpha-BTX-A647 binding fluorescence, higher = more signal
Alpha-bungarotoxin (Bungarus multicinctus), sequence (P60615 whole entry, looked up): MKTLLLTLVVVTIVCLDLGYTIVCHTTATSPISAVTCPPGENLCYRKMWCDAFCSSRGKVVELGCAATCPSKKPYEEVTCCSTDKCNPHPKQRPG

| SMILES | composite z-score [1] | composite z-score [2] | composite z-score [3] | z-score [4] | composite z-score [5] | composite z-score [6] | composite z-score [7] | composite z-score [8] | composite z-score [9] | composite z-score [10] | composite z-score [11] | z-score [12] | composite z-score [13] | composite z-score [14] | composite z-score [15] | composite z-score [16] | composite z-score [17] | composite z-score [18] | composite z-score [19] | composite z-score [20] |
| --- | --- | --- | --- | --- | --- | --- | --- | --- | --- | --- | --- | --- | --- | --- | --- | --- | --- | --- | --- | --- |
| C[C@]1(C(=O)NCC(F)(F)F)c2ccccc2C(=O)N(Cc2ccccc2)[C@H]1c1ccc(CO)cc1 | 0.905 | -0.0306 | 0.543 | 0.0226 (inactive) | -1.63 | -1.8 | -1.3 | -1.47 | -1.71 | -0.264 | -0.0857 | -0.501 | -0.722 | -0.21 | 0.799 | -0.287 | -0.147 | -0.0799 | 0.015 | -0.553 |
| CO[C@H]1O[C@H](CO)[C@@H](OC(=O)c2ccc(Br)cc2)[C@@H]2OC(=O)[C@H](Cc3ccccc3)C/C=C/C[C@@H](Cc3ccccc3)C(=O)O[C@@H]12 | 1.14 | -0.407 | 0.0962 | -0.511 (inactive) | 0.583 | 0.186 | 0.287 | 0.435 | 0.214 | 1.24 | 0.79 | -3.01 | 0.109 | 0.575 | -0.662 | -0.275 | -0.23 | -0.542 | 0.706 | 0.142 |
| COc1cc(C(O)C2C=CC3C(=O)N(Cc4ccccc4)C(=O)C3N2n2cnnc2)cc(OC)c1OC (stereo not given) | 0.146 | 0.71 | 0.865 | -0.696 (inactive) | 0.571 | 0.389 | 0.489 | 0.16 | 0.134 | 1.23 | 0.335 | 0.312 | 0.109 | 0.409 | 0.0996 | 0.0751 | 0.543 | 0.266 | 0.88 | 0.971 |
| O=C1OCCC=C[C@H]2OC34C=CCN(c5ccc(Cl)cc5)C(=O)[C@H]3N(CCCCCCO)C(=O)[C@@H]4C12 (stereo not given in full) | 1.12 | -0.0366 | 0.499 | 0.189 (inactive) | -0.744 | -0.359 | -1.23 | -0.509 | -0.712 | -0.279 | -0.344 | -0.476 | -1.25 | -0.869 | -0.593 | -0.152 | -0.109 | 0.0422 | -0.307 | -1.35 |
| CCOC(=O)C[C@H]1[C@H](OC(=O)c2ccc(C(=O)c3ccccc3)cc2)[C@@H](NC(=O)CC(C)C)c2cc(OCCCO)ccc2N1C(=O)Cc1ccc(OC)cc1 | 0.0092 | 0.393 | 0.671 | -0.441 (inactive) | 0.197 | 0.231 | -0.204 | 0.261 | 0.276 | 0.829 | 1.1 | -2.05 | 0.142 | 1.19 | 0.263 | -0.0852 | -0.238 | 0.0437 | 0.812 | 0.118 |
| COc1ccc([Si](C)(C)[C@H]2[C@H](CCO)O[C@@]3(C(=O)N(Cc4ccccc4)c4ccc(N5CCOC5=O)cc43)[C@@H]2C)cc1 | 0.821 | 0.0261 | -0.214 | -0.711 (inactive) | 0.977 | 0.411 | 0.398 | 0.277 | 0.0837 | 0.212 | 0.27 | -4.13 | 0.28 | 0.284 | 0.299 | -0.0239 | 0.0062 | 0.325 | 0.673 | 0.0997 |
| C=C(CCCC)C(=O)CC[C@H](OC(C)=O)c1ccc(OCCO)cc1 | 0.56 | -0.262 | 0.0984 | -0.942 (inactive) | -0.509 | -1.24 | -0.448 | -0.746 | -0.8 | -0.146 | -0.319 | -2.73 | -0.0558 | -0.0294 | -0.92 | -0.102 | -0.262 | 0.0989 | -0.346 | 0.657 |
| O=C(NCC(O)CO)[C@@]1(CCS(=O)(=O)c2ccccc2)COC(c2ccc(OCCCO)cc2)=N1 (stereo not given in full) | 1.13 | 1.07 | 1.16 | 0.475 (inactive) | 0.655 | -0.454 | -0.375 | -0.199 | -0.522 | 0.877 | 1.38 | -0.119 | -0.412 | 1.25 | 1.09 | 0.0944 | 0.385 | 1.81 | 2.48 | 2.58 |
| O=C(CS)NCCCCCCNC(=O)[C@@H]1C[C@@H]2C(=O)NCC(=O)N2[C@@H]1c1ccc(O)cc1 | 1.57 | -0.11 | 0.592 | -1.65 (inactive) | -0.297 | -0.135 | -0.395 | -0.586 | -0.262 | -0.716 | -1.1 | 0.394 | -0.601 | 1.16 | 0.754 | -0.239 | -0.0035 | 0.0595 | -0.549 | -1.04 |
| CO[C@H]1O[C@H](CO)[C@@H](OC(=O)Nc2cccc(F)c2)[C@H](OC(=O)Nc2ccccc2-c2ccccc2)[C@H]1OC(=O)Nc1ccccc1-c1ccccc1 | 1.26 | 0.255 | 0.735 | 4.28 (inactive) | 1.46 | 1.33 | 0.321 | 1.3 | 0.585 | 0.664 | 1.48 | -3.82 | 0.494 | 0.88 | -0.305 | 0.0692 | -0.0977 | 0.895 | 1.09 | 0.816 |
| C=CCNC(=O)[C@H]1[C@@H]2C(=O)O[C@@H](c3ccccc3)[C@@H](c3ccccc3)N2[C@@H](c2ccc(OCCO)cc2)[C@]12C(=O)Nc1ccc(C#CCNC(N)=O)cc12 | 1.2 | 0.867 | 1.05 | -0.595 (inactive) | 1.13 | 0.332 | -0.471 | 0.65 | 0.0352 | 0.624 | 0.0863 | -0.587 | 0.192 | 1.41 | 1.15 | -0.0009 | 0.163 | 0.85 | 0.311 | 2.07 |

— PubChem BioAssay
